KB-3-1 cytotox – kills parental KB-3-1 adenocarcinoma cells. KB-3-1 viability, CellTiter-Glo ATP luminescence, 72 h. Potency, µM (highest dose often 46.1 µM), most hits filed as cytotoxic. actives 1.4% (n = 400,000); also: nearly all actives have a fitted effect of over 60% in size
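Cytotoxicity measured as CellTiter-Glo luminescence after 72 h at 37 C. Compound titrations were pinned onto drug-naive KB-3-1 parental adenocarcinoma cells grown in DMEM with 10% FBS, and normalized data fitted to concentration-response curves.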
TDP1 cell CPT – DT40-hTDP1 cell growth loss with CPT | chicken DT40 Tdp1-/-;hTDP1 cells + 20 nM CPT, ATP luminescence, 48 h | Potency, µM (highest dose often 46.2 µM), without a hit: at the top dose activity change, negative = growth inhibition, actives largely listed as inhibitors | actives 12% (n = 420,000) | AID 686979; also: nearly all actives have a fitted effect of over 55% in size
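Chicken DT40 Tdp1-/- cells stably complemented with human TDP1 were seeded at 400 cells/well in medium containing 20 nM camptothecin, exposed to pin-transferred compounds, and grown at 37 °C for at least 48 hr. Viability was read as ATP luminescence.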
HT1080 IDH1KD tx – HT-1080 IDH1 knockdown cell toxicity (counter line) | actives 2% (n = 360,000) | HT-1080 IDH1 knockdown viability, ATP luminescence, 48 h | Potency, µM (top dose mostly 46.1 µM), inactives show at the top dose activity, negative = toxicity, usual class: cytotoxic | AID 686971;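 also: 0% = DMSO wells and -100% = cell-free medium wells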
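% activity derives from luminescence (CellTiter-Glo), normalised to DMSO and no-cell wells. HT-1080-IDH1KD cells, 750/well, had 48 h compound exposure at 37 °C.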
HT1080NT lethal – kills 2HG-producing HT-1080-NT fibrosarcoma cells; HT-1080-NT fibrosarcoma viability, CellTiter-Glo ATP luminescence, 48 h; Potency, µM (highest dose often 46.1 µM), inactives show at the highest dose activity, negative = less viability, hits mostly cytotoxic; actives 1.6% (n = 360,000); AID 686970;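 also: NT is the 2HG producing partner of a matched IDH1 knockdown line; 0% = DMSO-treated cells and -100% = media-only wells without cells; nearly all actives have a fitted effect of over 55% in size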
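Read-out is CellTiter-Glo luminescence after 10 minutes at room temperature, following 48 hours' compound treatment of HT-1080-NT cells (750 cells/well, RPMI, 5% FBS, 37 degrees C).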
TDP1 cell noCPT – qHTS for Inhibitors of human tyrosyl-DNA phosphodiesterase 1 (TDP1): qHTS in cells in absence of CPT; AID 686978, 2013; actives 15% (n = 420,000); DT40 Tdp1-/- hTDP1 cells, no CPT, ATP luminescence, 48 h; Potency, µM (titrated, usually from 46.2 µM), without a hit: top-dose activity change, negative = growth inhibition, actives largely listed as inhibitors; also: nearly all actives have a fitted effect of over 55% in size
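Growth of hTDP1-complemented DT40 Tdp1-knockout cells is measured by ATP luminescence after at least 48 hr compound exposure at 37 °C, with DMSO substituting for the 20 nM CPT used in the parallel screen.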
KB-V1 MDR tox – KB-V1 MDR subline cytotoxicity | actives 3.4% (n = 400,000) | Potency, µM (top dose mostly 46.1 µM), hits mostly cytotoxic | AID 1347076 | KB-V1 MDR cells viability, CellTiter-Glo, 72 h; also: nearly all actives have a fitted effect of over 60% in size
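Readout: CellTiter-Glo luminescence, 10 min after addition. Cells: KB-V1 MDR subline, 72 h at 37 degrees C with compound. Analysis: corrected, normalized data fitted to concentration-effect curves.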
An asterisk follows results filed as active; i = inactive; ? = inconclusive; / = no result given. This is a sample that favours compounds with a hit; in the whole collection about 19% have one here. Calls follow the shape of the dose curve; as a rule, active = well fitted curve in the direction sought with a large enough effect; inconclusive = small, poorly fitted or top-dose-only effect, or another doubt; inactive = no such curve, though single readings can be large; an effect the other way counts as inactive or inconclusive. Unless noted, % is scaled to controls: 0 for no effect and ±100 for the full control effect; potency is read from the fitted curve at half-maximal effect.

SMILES | KB-3-1 cytotox | TDP1 cell CPT | HT1080 IDH1KD tx | HT1080NT lethal | TDP1 cell noCPT | KB-V1 MDR tox
O=C(C[n+]1ccccc1Cl)c1cccc([N+](=O)[O-])c1 | i | ? | / | / | ? | i
CC(c1nc2ccccc2n1Cc1ccccc1)n1c(-c2cnccn2)nc2ccccc21 (stereo not drawn) | i | 15µM* | ? | ? | 21µM* | ?
Cn1c(CNc2ccccn2)c(C#N)c2ccccc21 | i | -12% | -22% | -13% | ? | 23µM*
OC(c1ccc(Cl)c(F)c1)c1ncc(-c2ccc(F)cc2)[nH]1 (stereo not drawn) | i | ? | ? | ? | -19% | i
COc1cc(NC(=O)/C=C/c2ccccc2)c(C(=O)O)cc1OC | i | ? | 5% | -4% | ? | i
CCN1C(=O)c2cccc3c(NC(=O)c4ccc(OC)c(OC)c4)ccc1c23 | i | -22% | 4% | 0% | -22% | i
CC1CN(C(=O)c2ccc(NS(=O)(=O)c3ccc(C(C)(C)C)cc3)cc2)CC(C)O1 (stereo not drawn) | i | 15µM* | -15% | -17% | 9.2µM* | i
NC[C@H]1O[C@@H](n2ccc(N)nc2=O)[C@H](O)[C@@H]1O | ? | ? | -15% | 1% | ? | i
CCn1c(C(=O)N2CCC(C(=O)NCCc3ccc(OC)cc3OC)CC2)cc2sccc21 | i | 21µM* | / | / | 15µM* | i
Cc1ccc(Cn2c(CO)cnc2SCc2cccc(F)c2)cc1 | i | ? | / | / | ? | i
COc1ccc(C(=O)NCc2ccc(N3CCN(C(=O)OC(C)(C)C)CC3)cc2)cc1 | ? | ? | -11% | 3% | -29% | 0.73µM*
COc1ccc(NC(=O)COc2cccc3c2CCN(Cc2cccnc2)C3=O)cc1 | i | ? | -6% | -1% | ? | i
Cc1cccc2c(C(=O)N3CCN(C(=O)c4ccco4)CC3)cc(-c3cccc(Br)c3)nc12 | ? | ? | 18µM* | ? | ? | 9.2µM*
COc1cc(OC)c(OC)cc1CN1CCCC(C(=O)N2CCCCC2)C1 (stereo not drawn) | i | -8% | 7% | -3% | -11% | i
COc1ccccc1C(=O)Nc1ccc(C(=O)N2CCCCC2)cc1 | / | 5% | 1% | 0% | -3% | /
CN1CCCC2(CCN(C(=O)c3cnccn3)CC2)C1 | / | 5% | / | / | -1% | /
COc1ccc(C2c3c(oc4ccc(Cl)cc4c3=O)C(=O)N2CCCN(C)C)cc1OC (stereo not drawn) | / | -15% | / | / | ? | /
COc1ccc(CNC(=O)CSc2cc(=O)n(C)c3ccccc23)cc1 | i | ? | 26% | 16% | 16µM* | i
Cn1c(=O)[nH]c(=O)c2c1nc(CN1CCN(c3ccccc3F)CC1)n2CCCc1ccccc1 | i | ? | 3% | 3% | 14µM* | ?
CCc1nnc2c3ccccc3nc(N3CCN(c4cc(C)ccc4C)CC3)n12 | ? | ? | / | / | 1.3µM* | i
O=C(CSCc1ccc(F)cc1)N1CCN(c2ccccc2F)CC1 | / | 21µM* | / | / | 26µM* | /
COc1ccc(S(=O)(=O)c2cn(Cc3ccccc3)c3cc(N4CCCC4)c(F)cc3c2=O)cc1 | i | ? | / | / | 5.2µM* | i
CCCCN(C(=O)Cn1ncc(Cl)c(Cl)c1=O)c1c(N)n(CC(C)C)c(=O)[nH]c1=O | i | ? | ? | ? | ? | i
COC(=O)COc1ccc(Oc2nc(NC(C)(C)C)nc(N(C)C)n2)nn1 | / | 1% | / | / | -28% | /
COc1cc(Nc2nc3c(S(=O)(=O)c4ccc(C)c(C)c4)nnn3c3ccsc23)cc(OC)c1 | / | 9.2µM* | / | / | 13µM* | /
SMILES | KB-3-1 cytotox | TDP1 cell CPT | HT1080 IDH1KD tx | HT1080NT lethal | TDP1 cell noCPT | KB-V1 MDR tox
N#CCCN(Cc1ccccc1)S(=O)(=O)c1cccs1 | i | 4% | 10% | 23% | -19% | i
O=C(NC1CCCCC1)c1ccc(CS(=O)(=O)c2ccc(Cl)cc2)o1 | i | -29% | 5% | 6% | ? | i
COc1ccc([C@H]2C=C3CN(C(=O)OC(C)(C)C)S(=O)(=O)[C@H]3C[C@H]2OC(=O)c2cccs2)cc1 | ? | -22% | -19% | -4% | ? | ?
Cn1c(=O)c2nc(-c3ccccc3)c(-c3ccccc3)nc2n(C)c1=O | i | ? | 3% | -6% | 21µM* | i
COc1ccc(Nc2nc3c(S(=O)(=O)c4ccc(Br)cc4)nnn3c3ccsc23)c(OC)c1 | i | 16µM* | / | / | 21µM* | i
CC(C(=O)OCC(=O)c1ccc(Br)cc1)N1C(=O)C2C3CCC(C3)C2C1=O (stereo not drawn) | i | -1% | 0% | 0% | -15% | i
COc1cccc(NC(=O)N2CCCC2)c1 | i | 0% | 6% | 17% | 10% | i
Cc1c(N(C)C(=O)COc2ccc3ccccc3c2)c(=O)n(-c2ccccc2)n1C | i | -7% | 19% | 8% | 1% | i
CCS(=O)(=O)N1CCC(C(=O)Nc2ccc(C(C)=O)cc2)CC1 | i | 0% | -4% | 1% | 10% | i
CCc1ccc(-c2nn(CC(=O)Nc3ccccc3C)c3c2cnc2ccc(C)cc23)cc1 | i | -1% | / | / | 14% | ?
Cc1nc(SCC(=O)Nc2ccccc2C)cc(-c2ccccc2)n1 | / | -7% | / | / | -7% | /
CC(=O)c1cccc(NC(=O)c2ccc3c(c2)CCN3S(=O)(=O)c2ccccc2)c1 | i | 15µM* | -10% | -20% | 21µM* | i
O=C(CNS(=O)(=O)c1ccccc1)Nc1ccc(C(F)(F)F)cc1 | i | 16µM* | -9% | -3% | 16µM* | i
CCOC(=O)N1CCN(C(=O)C2CCN(C(=O)c3cc4sccc4n3CC)CC2)CC1 | i | -21% | 0% | 3% | ? | i
O=S(=O)(c1cnc[nH]1)N1CCc2ccccc21 | i | ? | 1% | 0% | 23µM* | i
c1ccc(C[C@H]2CN=C(Nc3ccccc3)N2CCCC2CCCCC2)cc1 | i | ? | -1% | 0% | 16µM* | i
